{
  "source": "PubChem BioAssay AID2314",
  "about": "(National Center for Advancing Translational Sciences (NCATS), 2010)",
  "note": "Hit rate of the full screen: of about 300,000 compounds, about 37,000 (12%) were called active. The entries come from a sample that favours actives as a whole. A number with no mark means an inactive call. Cut-off read from the data, not from the text of the source: active = max response mostly above about 13% (no sharp cut-off); inactive = mostly below about 14%.",
  "data": [
    {"experiment": "Cycloheximide Counterscreen for Small Molecule Inhibitors of Shiga Toxin; note: read at 38.3 µM for the half of the compounds with a filed dose; 0% is about no effect", "details": "cell reporter, cycloheximide protein synthesis inhibition counterscreen; active compounds read high", "values": [
      {"molecule": "O=C(NCCc1ccccc1)Oc1ccc(Cl)cc1", "max response": "48.1% (active)"},
      {"molecule": "COCCCN1C(=O)C(=O)/C(=C(/O)c2ccc(S(=O)(=O)N3CCOCC3)cc2)C1c1ccc(F)cc1", "note": "(stereo not given)", "max response": "-2.34%"},
      {"molecule": "COCc1c(C(=O)N/N=C(\\C)c2ccncc2)nnn1-c1nonc1N", "max response": "-0.414%"},
      {"molecule": "O=C(Cc1cccs1)Nc1ccc([N+](=O)[O-])cc1", "max response": "-1.6%"},
      {"molecule": "c1ccc2sc(NN=C3CCCC3)nc2c1", "max response": "38.7% (active)"},
      {"molecule": "CCN(C(=O)COc1cccnc1[N+](=O)[O-])C1CCS(=O)(=O)C1", "note": "(stereo not given)", "max response": "-3%"},
      {"molecule": "CCCCN(Cc1ccccc1)C(=O)C1CCN(Cc2sccc2C)CC1", "max response": "-5%"},
      {"molecule": "COc1cc(CC(=O)NCc2cccs2)cc(OC)c1OC", "max response": "0.388%"},
      {"molecule": "CCOC(=O)c1ccc(NC(=O)c2nc[nH]c2C(=O)NCc2ccccc2)cc1", "max response": "-1.19%"},
      {"molecule": "CCCCNC(=O)C1(O)c2ccccc2NC(=O)N1c1ccc(Cl)cc1", "note": "(stereo not given)", "max response": "7.78%"},
      {"molecule": "COC(=O)CSc1ncnc2c1cnn2-c1ccc(C)cc1C", "max response": "-8.2%"},
      {"molecule": "C/C(Cc1ccccc1)=N\\NC(=O)CNC(=O)c1ccc2c(c1)OCCO2", "max response": "-2.54%"},
      {"molecule": "Cc1ccc(NC(=O)N2CCC(O)(c3cccnc3)CC2)cc1", "max response": "-0.6%"},
      {"molecule": "O=C(NCc1ccco1)C1CCCN1S(=O)(=O)c1ccccc1C(F)(F)F", "note": "(stereo not given)", "max response": "-2.95%"},
      {"molecule": "O=C(c1cc(S(=O)(=O)N2CCOCC2)ccc1Cl)N1CCOCC1", "max response": "-3.17%"},
      {"molecule": "COc1ccc(-n2cc(-c3ccccc3)c3c(=S)nc[nH]c32)cc1", "max response": "-2.8%"},
      {"molecule": "CCn1c(SCC(=O)c2ccc(Cl)s2)nnc1-c1cccs1", "max response": "24.2% (active)"},
      {"molecule": "COc1cccc(OCc2cc(C(=O)N3CCN(C(=O)c4ccco4)CC3)no2)c1", "max response": "44.9% (active)"},
      {"molecule": "Cc1ccc(S(=O)(=O)NCCCn2ccnc2)cc1C(=O)NC(C)C", "max response": "-2.94%"},
      {"molecule": "CCCCCc1ccc(-c2ccc(C(=O)O)cc2)nc1", "max response": "79.8% (active)"},
      {"molecule": "CC(C)C(NS(=O)(=O)c1cccs1)C(=O)Nc1nc(C(C)(C)C)cs1", "note": "(stereo not given)", "max response": "-2.46%"},
      {"molecule": "Cc1cc2nc(-c3ccc(NC(=O)c4cccnc4)cc3)oc2cc1C", "max response": "32.1% (active)"},
      {"molecule": "COc1ccc(/C=C/C(=O)N2CCCC2)cc1OC", "max response": "5.12%"},
      {"molecule": "Cc1ccccc1NC(=O)NCc1ccco1", "max response": "9.11%"},
      {"molecule": "Cc1onc(NC(=O)c2ccc([N+](=O)[O-])o2)c1Br", "max response": "60.9% (active)"},
      {"molecule": "COc1cc(/C=C/C(=O)N2CCc3ccccc3C2)cc(OC)c1OC", "max response": "0.558%"},
      {"molecule": "Cc1c(CC(=O)N2CCN(C(=O)C3COc4ccccc4O3)CC2)c(=O)oc2c(O)c(O)ccc12", "note": "(stereo not given)", "max response": "-3.9%"},
      {"molecule": "Cc1ccc(OCc2nnc(NC(=O)OCC(C)C)s2)cc1", "max response": "-6.37%"},
      {"molecule": "O=C(Nc1cccc2cccnc12)c1cccc(Cl)c1", "max response": "49.1% (active)"},
      {"molecule": "COc1ccc(C=Nc2cccc3ncccc23)cc1", "max response": "5.61%"},
      {"molecule": "Cn1c(=O)[nH]c(=O)c2c1nc(N1CCN(C(c3ccccc3)c3ccccc3)CC1)n2CCO", "max response": "-4.67%"},
      {"molecule": "C[C@H](NC(=O)C1CC(=O)N(c2ccc3c(c2)OCCO3)C1)C(=O)N1CCC(C(=O)O)CC1", "note": "(stereo not given in full)", "max response": "7.17%"},
      {"molecule": "Cc1ccc(S(=O)(=O)NNC(=O)/C=C/c2cccc(F)c2)cc1", "max response": "-1.72%"},
      {"molecule": "CN1CCN(C(=O)CCc2nc(-c3ccc(Cl)cc3)no2)CC1", "max response": "7.26%"},
      {"molecule": "COc1cccc(CN(C)C(=O)CC23CC4CC(CC(C4)C2)C3)c1OC", "max response": "-3.61%"},
      {"molecule": "COc1ccc2c(c1)C(SCC(=O)NCc1ccccc1)CC(C)(C)O2", "note": "(stereo not given)", "max response": "-3.58%"},
      {"molecule": "O=C(Nc1ccccc1C(=O)N1CCCCC1)c1ccco1", "max response": "-0.706%"},
      {"molecule": "COc1ccc(CCNC(=O)CCC(=O)NC2CCCCC2)cc1OC", "max response": "-1.91%"},
      {"molecule": "Cc1ccc(S(=O)(=O)CCC(=O)OCc2ccccc2)cc1", "max response": "0.648%"},
      {"molecule": "O=C(NCCc1ccccc1)c1ccc(OCCOc2ccccc2)cc1", "max response": "0.57%"},
      {"molecule": "COc1ccc(-c2ccc(OC)c(C3C4C=CCC(C)C4C(=O)N3Cc3ccccc3)c2)cc1C", "note": "(stereo not given)", "max response": "28.8%"},
      {"molecule": "CC(=O)N1CCOc2ccc(S(=O)(=O)N3CCN(c4cccc(C(F)(F)F)c4)CC3)cc21", "max response": "-4.21%"},
      {"molecule": "Cc1cnc(C(=O)OCC(=O)N2CCc3ccccc32)cn1", "max response": "9.5%"},
      {"molecule": "CN(Cc1ccccc1)C(=O)CSc1nc2ccccc2[nH]1", "max response": "39.7% (active)"},
      {"molecule": "C=C1O[C@@](CO)(n2cnc3c(N)ncnc32)[C@H](O)[C@@H]1O", "max response": "1.03%"},
      {"molecule": "O=C(C[C@H]1C(=O)N(c2ccc(F)c(F)c2)C[C@@H]1Cc1ccccc1)Nc1ccccc1", "max response": "2.14%"},
      {"molecule": "COc1ccc(C(=O)CN(C(=O)c2ccc(Cl)cc2)N2C(=O)c3ccccc3C2=O)cc1", "max response": "-2.08%"},
      {"molecule": "Cc1cc(Cl)c2oc(C(=O)N(C)C(C)c3ccccn3)c(C)c2c1", "note": "(stereo not given)", "max response": "28.7% (active)"},
      {"molecule": "OC(COc1ccc2ccccc2c1)CN1CCOCC1", "note": "(stereo not given)", "max response": "24% (active)"},
      {"molecule": "CCC(=O)N(CCc1ccccc1)Cc1cc2cc(C)ccc2[nH]c1=O", "max response": "-3.02%"},
      {"molecule": "O=c1[nH]nc(SCCS(=O)(=O)c2ccc(F)cc2)n1-c1ccccc1C(F)(F)F", "max response": "-1.24%"},
      {"molecule": "Cc1[nH]c(C)c(S(=O)(=O)N2CCN(c3cccc(C(F)(F)F)c3)CC2)c1C(=O)N1CCCCC1", "max response": "0.664%"},
      {"molecule": "N#Cc1nc(Cc2ccccc2)oc1NCCc1ccccc1", "max response": "39.2% (active)"},
      {"molecule": "CC1CCCC(C)N1C(=O)CSc1nnnn1C1CCCC1", "note": "(stereo not given)", "max response": "25.7% (active)"},
      {"molecule": "COC(=O)c1cnc(Nc2cc(C)ccc2OC)c2ccccc12", "max response": "-3.28%"},
      {"molecule": "N#C/C(=C/c1ccc(N2CCCCC2)o1)C(=O)NCCc1c[nH]c2ccccc12", "max response": "-3.38%"},
      {"molecule": "CN(C)c1ccc(/C=C2\\NC(=S)N(Cc3ccccc3)C2=O)cc1", "max response": "16.3% (active)"},
      {"molecule": "COc1ccc(C(CCN(Cc2ccc(OC)c(OC)c2)C(=O)CCl)c2ccccc2)cc1", "note": "(stereo not given)", "max response": "-1.89%"},
      {"molecule": "Cc1ccc(S(=O)(=O)N2CCC(C(=O)NCC3CCCO3)CC2)cc1", "note": "(stereo not given)", "max response": "-2.91%"},
      {"molecule": "COc1ccc(-n2nnnc2SCc2nc(N)nc(N3CCOCC3)n2)cc1", "max response": "-3.81%"},
      {"molecule": "CC(=O)Nc1cccc(OCC(=O)/C=C2\\N(C)c3ccccc3C2(C)C)c1", "max response": "17%"},
      {"molecule": "c1ccc(Nc2nc(-c3ccncc3)cs2)nc1", "max response": "36.4% (active)"},
      {"molecule": "CCOc1ccc2[nH]c(C(=O)N/N=C/c3cccc(OC)c3OC)cc2c1", "max response": "9.3%"},
      {"molecule": "O=C(CN1CCCCCC1)Nc1ccc(Cl)cc1F", "max response": "8.65%"},
      {"molecule": "Cc1cc(C)cc(N(CC(=O)NCCSCc2ccco2)S(C)(=O)=O)c1", "max response": "-3.57%"},
      {"molecule": "Cc1cc(C)c(C#N)c(SCc2ccccc2C(=O)O)n1", "max response": "-3.7%"},
      {"molecule": "O=C(O)C1CCCN1C1=NS(=O)(=O)c2ccccc21", "note": "(stereo not given)", "max response": "-4.57%"},
      {"molecule": "CC(C)N(C(=O)CSc1nc(COc2ccccc2)nc2ccccc12)C(C)C", "max response": "9.79%"},
      {"molecule": "Cn1c(=O)oc2cc(S(=O)(=O)NCCC(=O)NCc3ccccc3Cl)ccc21", "max response": "-6.54%"},
      {"molecule": "CCOC(=O)C1(CCc2ccccc2)CCN(Cc2ccco2)CC1", "max response": "8.52%"},
      {"molecule": "O=C(c1ccncc1)c1ccc([N+](=O)[O-])cc1", "max response": "-4.87%"},
      {"molecule": "COc1ccc(NC(=O)CSc2nc3ccccc3c(=O)n2C)cc1", "max response": "-4.03%"},
      {"molecule": "COc1ccc(CN2CCN(Cc3cn(C)nc3-c3ccccc3)CC2CCO)c(C)c1C", "note": "(stereo not given)", "max response": "7.91%"},
      {"molecule": "Cc1nc(N)sc1N=Nc1c(C)n(C)n(-c2ccccc2)c1=O", "max response": "-1.65%"},
      {"molecule": "Cc1ccccc1/[N+]([O-])=C/c1ccncc1", "max response": "9.27%"},
      {"molecule": "CC1CCC2CCCCC2N1C(=O)c1cc([N+](=O)[O-])cc([N+](=O)[O-])c1", "note": "(stereo not given)", "max response": "10.4%"},
      {"molecule": "C/C(=N/NC(=S)Nc1ccccc1)c1ccc2c(c1)OCO2", "max response": "33.6% (active)"},
      {"molecule": "CC(C)(C)c1ccc(C(=O)N2CCN(CCNC(=O)C(=O)Nc3ccc(F)cc3)CC2)cc1", "max response": "5.93%"},
      {"molecule": "O=C(/C=C/c1ccco1)NC(=S)N1CCCCC1", "max response": "25.7% (active)"},
      {"molecule": "Cc1ccc(C)c(NC(=O)NNC(=O)c2ccc3ccccc3c2O)c1", "max response": "3.4%"},
      {"molecule": "O=c1c2c(nc3cc(-c4cccc(Cl)c4)[nH]n13)CCCC2", "max response": "52.1% (active)"},
      {"molecule": "N#CC(=C1SC=CS1)c1nc(-c2ccccc2)cs1", "max response": "58.5% (active)"},
      {"molecule": "COc1ccc(CNC(=O)COC(=O)/C=C/c2ccc(S(=O)(=O)N3CCOCC3)cc2)cc1", "max response": "9.31%"},
      {"molecule": "C=CS(=O)c1sc(Cl)c(N2CCOCC2)c1[N+](=O)[O-]", "note": "(stereo not given)", "max response": "-4.64%"},
      {"molecule": "CC1CCCCN1C(=O)Cn1c(=O)oc2cc(S(=O)(=O)N3CCCCC3)ccc21", "note": "(stereo not given)", "max response": "-1.34%"},
      {"molecule": "CCCCCC(=O)Nc1ccc(S(=O)(=O)Nc2ccc(Cl)nn2)cc1", "max response": "5.65%"},
      {"molecule": "COc1ccc(NC(=O)COc2ccc(C(=O)c3ccc(F)cc3)cc2)cc1S(N)(=O)=O", "max response": "-1.97%"},
      {"molecule": "COc1cc(C(=O)NCCOC(=O)c2cccc(N(C)C)c2)cc(OC)c1OC", "max response": "-1.25%"},
      {"molecule": "O=C(Cn1cc(/C=N/NC(=O)c2cccc(C(F)(F)F)c2)c2ccccc21)Nc1ccc(F)cc1", "max response": "2.04%"},
      {"molecule": "COCCNC(=O)c1ccccc1NS(=O)(=O)c1ccc(C)c([N+](=O)[O-])c1", "max response": "-2.35%"},
      {"molecule": "N/C(=N\\OC(=O)CC1CCCCC1)c1ccccc1", "max response": "40.4% (active)"},
      {"molecule": "CCc1ccc(OCC2c3cc(OC)c(OC)cc3CCN2C(C)=O)cc1", "note": "(stereo not given)", "max response": "-2.66%"},
      {"molecule": "COc1ccc(CN2CN(C3CCCC3)CSC2=S)cc1", "max response": "3.32%"},
      {"molecule": "CC1=C[C@H]2Cc3cc(C)cc(C)c3S(=O)(=O)[C@@H]2C=C1", "max response": "-2.12%"},
      {"molecule": "Cc1ccc(-c2ccc(/C=N/NC(=O)CN3CCOCC3)o2)cc1[N+](=O)[O-]", "max response": "12.3%"}
    ]}
  ]
}
